Inhibition data for 96 compounds are collected here from PubChem BioAssay AID2732 (Emory University Molecular Libraries Screening Center, 2010).

Structures are written as SMILES. Where “and” joins values, the source holds several entries; their conditions need not be identical. Identical values can stand only once. Screen size: about 220,000 compounds; about 8,200 (3.7%) were called active. This excerpt belongs to a sample that is enriched for actives. A number with no mark means an inactive call.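 Rule for the calls: active = compounds that reduced the stress-induced luciferase reporter signal by more than about 70% of percent inhibition (limit read from the data); inactive = the rest.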

The assay can be described thus: inhibitors of CHOP promoter induction, primary screen, cell-based, unfolded protein response, luciferase reporter (AID 2732).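 Note: 0% = tunicamycin plus vehicle and 100% = wells without tunicamycin.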 Conditions: CHO-K1 CHOP-promoter luciferase, tunicamycin-induced, 15-18 h; at 10 µM; hits give high values.
The inhibition is the drop in the measured response relative to a control, in per cent. `CS(=O)(=O)n1nc(-c2ccco2)nc1N`: the inhibition is 42.4%.
With `Cc1cnc(C(=O)OCC(=O)NCCCc2ccccc2)cn1`, the inhibition is 4.94%.
The figure for `CCOc1cc(C)c(Cl)cc1S(=O)(=O)n1nnc2ccccc21` is 73.7% (active).
The figure for `O=C(CCN1C(=O)c2ccccc2C1=O)NCCCn1ccnc1` is -1.9%.
The figure for `Cc1cc(C)cc(NC(=O)NC2CCN(CC(=O)Nc3cccc(Cl)c3C)CC2)c1` is 14.5%; for `OCCCNc1nccc(-c2cc(Nc3cccc(Cl)c3)ncn2)n1` it is 103% (active); for `CC(=O)c1ccc(NC(=O)C2CC(=O)Nc3nc4ccccc4n32)cc1` (stereo unspecified) it is -5.45%.
As to `COCCN(Cc1cc2cc3c(cc2nc1Cl)OCO3)C(=O)c1cccc(C)c1`, the inhibition is 27.4%.
The figure for `COc1ccc([N+](=O)[O-])cc1N(CC(O)CN(CC(C)C)CC(C)C)S(=O)(=O)c1ccc(C)cc1` (stereo unspecified) is 9.51%; for `S=C(Nc1cccc(Cl)c1)Nc1ccc2cn[nH]c2c1` it is -22.9%.
The figure for `CN(C)C(=O)c1coc2nc3ccccc3nc12` is 20.5%; for `O=C(O)C(c1ccccc1)C1(O)CCCCC1` (stereo unspecified) it is 3.7%.
Turning to `CCOc1ccc2nc(Nc3nc4ccc(NC(C)=O)cc4s3)sc2c1`, the inhibition was 106% (active).
In the case of `Cc1cccc(NC(=O)CSc2nnc(CCNC(=O)OC(C)(C)C)o2)c1C` it was -14.5%.
As to `CC(=O)Nc1ccc(NC(=O)c2sc3nc4c(c(-c5ccc(C)cc5)c3c2N)CCC4)cc1`, the inhibition is 78.3% (active).
In the case of `COc1ccc(-c2oc3ncn(Cc4ccco4)c(=N)c3c2-c2ccc(OC)cc2)cc1` it was -30.9%; in that of `CCNc1nc(Oc2ccc(C(=O)OC)cc2)nc(N2CCOCC2)n1`, -6.61%; in that of `c1csc(-c2nnc(COc3ncnc4sccc34)o2)c1`, 4.38%.
In the case of `COc1ccc(-c2cc(C(F)(F)F)nc(SCC(=O)Nc3ccc4c(c3)OCO4)n2)cc1OC` it was 22.4%; in that of `O=C1COc2ccc(C(=O)COC(=O)c3cccnc3Cl)cc2N1`, -9.06%.
The figure for `CCCc1nc2c(c(=O)c3ccccc3n2C)c(=O)n1C1CCCCCC1` is 95.5% (active); for `C=C1CCN([C@H](C(=O)NCc2cc(OC)c(OC)c(OC)c2)C(C)C)S(=O)(=O)c2ccccc21` it is -3.31%; for `O=C(Nc1ccccc1N1CCN(C(=O)c2ccccc2)CC1)c1ccc2c(c1)OCO2` it is 40%.
Turning to `Cc1[nH]n(C)c(=O)c1N=Nc1ccc(S(C)(=O)=O)cc1`, the inhibition was 7.35%.
In the case of `CCCn1c(C(O)c2ccc(OCC)cc2)nc2ccccc21` (stereo unspecified) it was 19%.
`Cc1cccc(OCc2nnc(SCn3nnc4ccccc4c3=O)o2)c1`: the inhibition was 55.9%.
In the case of `COc1cccc(C2c3[nH]c4ccccc4c3CCN2Cc2cccc(C)n2)c1` (stereo unspecified) it was 8.45%; in that of `CC(C)C(=O)N1CCN(c2nc(-c3ccccc3)c3c(c2C#N)CC(C)(C)OC3)CC1`, 26.8%; in that of `CNc1ccc([N+](=O)[O-])cc1C(=O)O`, -14.2%.
In the case of `O=C(CC(=O)Nc1ccc(Cl)c(Cl)c1)N/N=C/c1ccc(O)cc1`, the inhibition is 23.4%.
The figure for `Cc1ccc(Cn2c(NC(=O)c3ccco3)nc3ccccc32)cc1` is 80.3% (active); for `Cc1cc2c(cc1C)N(Cc1ccccc1)C1=NCCCN12` it is 17.9%; for `Nc1nc(Nc2ccccc2)nc(NCCO)c1[N+](=O)[O-]` it is -4.79%.
In the case of `Cc1ccc(N2CCN(S(=O)(=O)c3ccc(F)cc3)CC2)c(C)c1` it was 47.5%.
As for `O=C(Nc1ccc(S(=O)(=O)Nc2nccs2)cc1)c1cccc(S(=O)(=O)N2CCOCC2)c1`, the inhibition was -32.6%.
The figure for `O=c1c2cc(-c3ccccc3)sc2nc2n1N=C(c1cccs1)CS2` is -4.25%; for `NC(=O)CC(NC(=O)Cc1cccc2ccccc12)c1ccc(NCc2cc(F)ccc2F)c([N+](=O)[O-])c1` (stereo unspecified) it is 99.3% (active).
The figure for `O=C(CN1CCCCC1)Nc1ccccc1Cl` is 10.1%; for `O=C(CN1CCN(S(=O)(=O)c2ccc(F)cc2)CC1)Nc1ccccc1F` it is 14.5%; for `Cc1cc2ccccc2n1CCC(=O)O` it is 6.98%.
The figure for `S=C(NCCc1ccccc1)Nc1ccccc1` is -23.1%; for `COc1ccc(C(CCNCc2ccccc2F)c2ccc(F)cc2)cc1` (stereo unspecified) it is 79.4% (active); for `CCCNC(=O)c1c(N)n(-c2ccc(S(N)(=O)=O)cc2)c2nc3ccccc3nc12` it is -1.19%.
With `O=C(NC(=O)c1cc(OCC(F)(F)F)ccc1OCC(F)(F)F)Nc1ccccc1`, the inhibition was 6.78%.
The figure for `Cc1c(NC(=O)CN2C(=O)C(=O)N(Cc3ccccc3)C2=O)c(=O)n(-c2ccccc2)n1C` is -4.43%; for `CCOC(=O)c1ccccc1NS(=O)(=O)c1ccc(OC)cc1` it is 9.25%.
In the case of `C=CCNC(=S)N/N=C/c1ccc(C)s1` it was -20%.
In the case of `Cc1cccc(NC(=O)c2nnn(-c3cccc(C(F)(F)F)c3)c2N)c1` it was 70.6% (active); in that of `Nc1c(Cl)cc(S(N)(=O)=O)cc1S(N)(=O)=O`, 4.35%; in that of `CC(=O)C1=C(C)NC2=C(C(=O)CC(C)(C)C2)C1C` (stereo unspecified), 23.4%.
On to `C=CCSc1nc(N)cc(=O)[nH]1`, for which the inhibition was 14.8%.
As to `CC(C)(C)n1cnnc1Sc1ccc([N+](=O)[O-])cn1`, the inhibition was 12.9%.
In the case of `O=C(O)C1=C[C@H](c2cccs2)C[C@H](OCCCCO)O1` it was -3.52%.
In the case of `CCC(C)c1ccc(O)c(/C=N/O)c1` (stereo unspecified) it was 71.8% (active); in that of `O=C(CCl)Nc1cccc(CP(=O)(c2ccccc2)c2ccccc2)c1`, -134%; in that of `COc1cc(C=O)ccc1Oc1nnnn1-c1ccccc1`, 4.01%.
The figure for `Cc1csc(/N=C/N(C)C)c1C#N` is 11.2%; for `[O-][N+]12CCCCC1CCCC2CO` (stereo unspecified) it is -6.34%.
As to `NC(=O)NC(=O)CSc1nc2cc([N+](=O)[O-])ccc2n1-c1cccc(C(F)(F)F)c1`, the inhibition was 76.3% (active).
With `Cc1cc(C)c2cc(CN(Cc3cccs3)Cc3nnnn3CC3CCCO3)c(=O)[nH]c2c1` (stereo unspecified), the inhibition was 76% (active).
The figure for `COc1ccc(-c2ccc(OC(=O)NC3CCS(=O)(=O)C3)cc2)cc1` (stereo unspecified) is 20.4%; for `COc1ccc(/C=C2/S/C(=N/N=C3\CC4CCC3(C)C4(C)C)NC2=O)cc1` (stereo unspecified) it is 88.5% (active).
The figure for `CNC(=O)c1csc(Cc2c(Cl)sc3ccc(Cl)cc23)n1` is 30.4%; for `O=C(COC(=O)c1ccc[nH]c1=O)Nc1ccc2c(c1)OC(F)(F)O2` it is -4.76%.
In the case of `CC(C)c1ccc(NC(=S)NC2CC3C=CC2C3)cc1` (stereo unspecified) it was 51.2%; in that of `COc1ccc(OC)c(-n2c(-c3ccn[nH]3)n[nH]c2=S)c1`, 12.3%; in that of `Cc1cccc(C(=O)Nc2ccccc2N2CCN(c3ccc(F)cc3)CC2)c1`, 30.4%.
Regarding `CCOC(=O)c1cc(NC(=O)c2ccc(Cl)cc2)c(=O)oc1-c1ccccc1`, the inhibition is 77.2% (active).
The figure for `COc1cc(C(=O)N[C@@H](C)C(=O)NCc2ccco2)cc(OC)c1OC` is 0.36%; for `Cc1nc2ccccc2cc1O` it is -6.19%.
In the case of `CCCCC(CCC(=O)Nc1ccc(C(=O)OCC)cc1)C(=O)O` (stereo unspecified) it was 14.7%; in that of `COc1ccc(CCN(C)CCN2C(=O)c3ccccc3C2=O)cc1OC`, -9.23%; in that of `COCCn1c(CN(Cc2ccccc2)Cc2ccccc2)nc2c1c(=O)n(C)c(=O)n2C`, 63.3%.
As to `CCC(C)Cn1c(O)cc2nn(-c3nc4ccccc4s3)c(=O)c-2c1C` (stereo unspecified), the inhibition is 83.7% (active).
The figure for `CS(=O)(=O)c1ccc(Cl)c(NC(=O)Nc2ccccc2)c1` is 2.73%; for `N=c1c2c(-c3ccccc3)c(-c3ccccc3)oc2ncn1Cc1ccco1` it is 92.2% (active).
For the compound `COc1ccc(/C=C2\N=C3CCCN3C2=O)cc1`, the inhibition was -36.1%.
Regarding `CCCCCC(=O)Nc1ccc(C(=O)N/N=C/c2ccc([N+](=O)[O-])cc2)cc1`, the inhibition is 73.8% (active).
In the case of `CC1=NOC(=O)/C1=C\c1ccccc1` it was -18.4%.
In the case of `Cn1cccc1/C=N/NC(=O)CNc1cccc2ccccc12` it was 10.8%; in that of `Cc1cc(C)cc(OCC(=O)Nc2nc3ccc([N+](=O)[O-])cc3s2)c1`, 89.4% (active).
In the case of `COc1cc(NC(=O)c2cncc(-c3ccc(C#N)cc3)c2)cc(C(=O)Nc2cccc(C(F)(F)F)c2)c1` it was 22.1%; in that of `O=c1c2ccccc2cnn1Cc1n[nH]c(=S)n1-c1ccccc1F`, 5.73%.
`Cc1ccc(COc2ccc(C(=O)NN)cc2)cc1`: the inhibition was 0.74%.
In the case of `O=C(Nc1ccccc1N1CCCCC1)c1cccc(F)c1` it was 76% (active); in that of `COC(=O)CSc1ncnc2c1cnn2-c1ccc(C)cc1C`, -4.08%; in that of `O=C(Cn1c[n+](CC(=O)c2ccc([N+](=O)[O-])cc2)cn1)c1ccc([N+](=O)[O-])cc1`, -15.2% and -12.2%.
In the case of `CC(C)C(c1nnnn1Cc1ccccc1)N1CCC(C(N)=O)CC1` (stereo unspecified) it was 76.1% (active).
The figure for `O=C(/C=C/Nc1ccc(S(=O)(=O)Nc2cnc3ccccc3n2)cc1)c1cccnc1` is 12.4%.
As to `CCC/C(C)=N\Nc1nc2c(c(=O)n(C)c(=O)n2C)n1C`, the inhibition is 6.66%.
The figure for `Cc1ccc2cc(/C=N/NC(=O)[C@@H]3CCCN3)c(Cl)nc2c1` is 13.2%.
As for `O=[N+]([O-])c1ccc2c(c1)C(O)n1nc(-c3ccccc3)nc1S2` (stereo unspecified), the inhibition was 37.2%.
The figure for `COc1ccc(-n2c(SCC(=O)Nc3sc4c(c3C#N)CCCC4)nnc2-c2ccc(O)cc2)cc1` is 106% (active); for `CCOC(=O)C1=C(c2ccccc2)NC(=S)NC1c1ccc(Cl)cc1` (stereo unspecified) it is 18%.
The figure for `CCNCc1cc2cc(C)ccc2[nH]c1=O` is -7.23%.
Take `COc1cc(/C=C2/C(=O)ON=C2C)ccc1OCc1ccccc1F`: the inhibition was -26.4%.
